Test results reported in the supplement of paper PMC8387472.

compound: S=c1[nH]cnc2nc[nH]c12 [Mercaptopurine (6-MP)]; experiment: fraction of microhomology deletions among edited reads; higher = more MH deletions; settings: mESC; 2uM; 72 h treatment, harvest day 5

Target	fraction of microhomology deletions among edited reads
20.0 (DMSO control at this site: 1-bp insertion 0.349, MH deletion 0.138, edited 0.084) TACAGGTGTAGACTGGTTACGTGGCTGCGGAATTGACTGGTTACGTGGCTGCGGAATTTTG	0.2
43.0 (DMSO control at this site: 1-bp insertion 0.134, MH deletion 0.714, edited 0.104) AGTTTAACTTACTCCGGCCAAAAAAGAACTGCACCTCTGGAGCGGGTTAGTGGTGGTGGTA	0.614
33.0 (DMSO control at this site: 1-bp insertion 0.008, MH deletion 0.771, edited 0.112) CATTAAGAGCAGCTGCCGGCCCCCAAGTGGACAGAGCTGGCCCTGCTGATTCAACAGTGCA	0.699

compound: S=c1nc[nH]c2nc[nH]c12 [6-Mercaptopurine (6-MP) Monohydrate]; experiment: as above; settings: mESC; 2uM; 72 h treatment, harvest day 5

Target	fraction of microhomology deletions among edited reads
32.0 (DMSO control at this site: 1-bp insertion 0.03, MH deletion 0.85, edited 0.898) AGAAGTCCAGGATCAGGGGGACTGGGGTCGGGAGGGTGGGGCAGGAAGGAAGCCAGAATCA	0.897
26.0 (DMSO control at this site: 1-bp insertion 0.518, MH deletion 0.262, edited 0.026) AGGGCGCGCCCCACGCACTCTGCGGCAAGTCCCTCTGCGGCAAGTCCTCGGCCCGGAAGAC	0.297
18.0 (DMSO control at this site: 1-bp insertion 0.114, MH deletion 0.789, edited 0.094) GCGCAAGTGCATAAGTTTTTCTTAAGGCGTGCCTTTAAGGCGTGCCTTTGTCGGTCCTGGA	0.733
41.0 (DMSO control at this site: 1-bp insertion 0.022, MH deletion 0.754, edited 0.115) AAAGAGACAGCAGGTATGAATCCATCTTCCTGACCCTTGGGACCAGCCGGGGCAGTGAAGC	0.674
15.0 GCGCCTCCAATGACCCAGTGGGATCCTACTCCATAATGGGATCCTGGGGATTCCTCGCTCC	0.339
47.0 (DMSO control at this site: 1-bp insertion 0.095, MH deletion 0.585, edited 0.118) GAGTGGTCCCGAGCCAGGAACTGTGTGTGTTGCAGGGGGGCAGTAACTCCCCAACTCCCTC	0.401
35.0 (DMSO control at this site: 1-bp insertion 0.01, MH deletion 0.72, edited 0.098) CCACTTTTAGAGAGGGTGAAAATCATCAGTTATCATCAGGGCAACAAATTGCTTTCTCCTA	0.657
16.0 (DMSO control at this site: 1-bp insertion 0.172, MH deletion 0.29, edited 0.05) CGGACTGCACACATGGGTAGGATCGTGCACGCGAGGTAGGATCGTGCACGCGAAGTTATTC	0.294
19.0 (DMSO control at this site: 1-bp insertion 0.121, MH deletion 0.101, edited 0.057) TCTGCAGGGGTCGGAACCCGGGGGCTAGGGCTATCCCGGGGGCTAGGGCTATTAGCGAACC	0.163
22.0 (DMSO control at this site: 1-bp insertion 0.573, MH deletion 0.229, edited 0.045) CTGATGGTTGAAGGATTTAGCCGGGGTCCTAGACGCCGGGGTCCTAGACGAAAGGGCCACG	0.155
38.0 (DMSO control at this site: 1-bp insertion 0.063, MH deletion 0.487, edited 0.17) GGGCTGGGTGCTAAAATGAGGAGCTCCAAGAAGACTGAGGTGAACCTGGAGGCCCCTGAGC	0.468
5.0 (DMSO control at this site: 1-bp insertion 0.214, MH deletion 0.567, edited 0.105) CGCTGACCCGAGACCTACGCGAACCGAAATCGGCGACCGGTGCGCAAGCAGGGCTGGCGTC	0.498
1.0 (DMSO control at this site: 1-bp insertion 0.521, MH deletion 0.323, edited 0.141) GTGTCACAGTGCACGAGTGACGGGATAATGTGCTGACAGGTAATTGATAGGCTTCCAACTT	0.218
0.0 (DMSO control at this site: 1-bp insertion 0.463, MH deletion 0.339, edited 0.14) AGGATTACCGAGACCTACGCGAACCGAAATCGCTGTCCGGTGCGCAAGCAGGGCTGGCGTC	0.282
